Results: the supplement of paper PMC10849652
About 8,800 targets were measured; listed, in parts, are those with a hit and a random draw of the rest. About 0.5% of all pairs of compound and target were hits.

Legend:
Experiment in all cases: log2 fold change, soluble protein after heating vs DMSO (PISA); higher = thermal stabilisation; K562 lysate, 10 uM; active = over 0.2 and 3.5 SD of the protein, either way, in both replicates (recomputed)
alvocidib = compound: CN1CC[C@H](c2c(O)cc(O)c3c(=O)cc(-c4ccccc4Cl)oc23)[C@H](O)C1 [alvocidib]
In short: (§1)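 Thermal stability, expressed as log-two fold change relative to solvent controls, is given from duplicates. Crude K562 extract in PBS pH 7.4 with 1 mM MgCl2, at 1 mg/mL protein, was treated with 10 μM compound for 30 min and heated in aliquots for 3 min across 48°C-58°C. After pooling, adjustment to 0.5% NP-40 at 4°C and centrifugation at 21,000xg for 90 min, supernatant protein was measured by TMTpro 16plex LC-MS/MS with channel sums equalised.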

Tubastatin A = compound: CN1CCc2c(c3ccccc3n2Cc2ccc(C(=O)NO)cc2)C1 [Tubastatin A]
In short: as §1

[1] = compound: CNC(=O)C1=CC=CC=C1NC2=NC(=NC=C2Cl)NC3=C(C=C(C=C3)N4CCOCC4)OC
In short: as §1

defactinib = compound: CNC(=O)c1ccc(Nc2ncc(C(F)(F)F)c(NCc3nccnc3N(C)S(C)(=O)=O)n2)cc1 [defactinib]
In short: as §1

[2] = compound: CNc1nc(-c2ccc3c(N)n[nH]c3c2)cc(N2C[C@@H](C(=O)NC3CCCCC3)CC[C@H]2C)n1
In short: as §1

encorafenib = compound: COC(=O)N[C@@H](C)CNc1nccc(-c2cn(C(C)C)nc2-c2cc(Cl)cc(NS(C)(=O)=O)c2F)n1 [encorafenib]
In short: as §1

[3] = compound: COC(=O)[C@H](CCSC)NC(=O)C1=C(C=C(C=C1)NC[C@H](CS)N)C2=CC=CC=C2
In short: as §1

alisertib = compound: COc1cc(Nc2ncc3c(n2)-c2ccc(Cl)cc2C(c2c(F)cccc2OC)=NC3)ccc1C(=O)O [alisertib]
In short: as §1

[4] = compound: COc1cc2nc(-c3cc(F)ccc3O)nc(N[C@@H]3CNC[C@H]3C(C)(C)O)c2cc1OC
In short: as §1

gefitinib = compound: COc1cc2ncnc(Nc3ccc(F)c(Cl)c3)c2cc1OCCCN1CCOCC1 [gefitinib]
In short: as §1

lapatinib = compound: CS(=O)(=O)CCNCc1ccc(-c2ccc3ncnc(Nc4ccc(OCc5cccc(F)c5)c(Cl)c4)c3c2)o1 [lapatinib]
In short: as §1

pictilisib = compound: CS(=O)(=O)N1CCN(Cc2cc3nc(-c4cccc5[nH]ncc45)nc(N4CCOCC4)c3s2)CC1 [pictilisib]
In short: as §1

crizotinib = compound: C[C@@H](Oc1cc(-c2cnn(C3CCNCC3)c2)cnc1N)c1c(Cl)ccc(F)c1Cl [crizotinib]
In short: as §1

[5] = compound: C[C@H](C1=CC=C(C=C1)C(=O)NC2=C3C=CNC3=NC=C2)N
In short: as §1

duvelisib = compound: C[C@H](Nc1ncnc2nc[nH]c12)c1cc2cccc(Cl)c2c(=O)n1-c1ccccc1 [duvelisib]
In short: as §1

gandotinib = compound: Cc1cc(Nc2cc(CN3CCOCC3)c3nc(C)c(Cc4ccc(Cl)cc4F)n3n2)n[nH]1 [gandotinib]
In short: as §1

tozasertib = compound: Cc1cc(Nc2cc(N3CCN(C)CC3)nc(Sc3ccc(NC(=O)C4CC4)cc3)n2)n[nH]1 [tozasertib]
In short: as §1

doramapimod = compound: Cc1ccc(-n2nc(C(C)(C)C)cc2NC(=O)Nc2ccc(OCCN3CCOCC3)c3ccccc23)cc1 [doramapimod]
In short: as §1

bafetinib = compound: Cc1ccc(NC(=O)c2ccc(CN3CC[C@H](N(C)C)C3)c(C(F)(F)F)c2)cc1Nc1nccc(-c2cncnc2)n1 [bafetinib]
In short: as §1

[6] = compound: Cc1cccc(CC(=O)N2CCc3c2ccc(-c2cn(C)c4ncnc(N)c24)c3F)n1
In short: as §1

Measured: log2 fold change

PTPN23 (UniProt Q9H3S7)
inactive: alvocidib -0.004 | Tubastatin A -0.035 | [1] -0.03 | defactinib -0.018 | [2] 0.016 | encorafenib 0.031 | [3] -0.018 | alisertib 0.012 | [4] -0.017 | gefitinib 0.005 | lapatinib 0.003 | pictilisib -0.028 | crizotinib -0.014 | [5] 0.005 | duvelisib -0.023 | gandotinib -0.031 | tozasertib 0.013 | doramapimod 0.016 | bafetinib -0.032 | [6] 0.023

PRMT5 (UniProt O14744)
Chain of UniProt O14744 (O14744 whole entry, looked up): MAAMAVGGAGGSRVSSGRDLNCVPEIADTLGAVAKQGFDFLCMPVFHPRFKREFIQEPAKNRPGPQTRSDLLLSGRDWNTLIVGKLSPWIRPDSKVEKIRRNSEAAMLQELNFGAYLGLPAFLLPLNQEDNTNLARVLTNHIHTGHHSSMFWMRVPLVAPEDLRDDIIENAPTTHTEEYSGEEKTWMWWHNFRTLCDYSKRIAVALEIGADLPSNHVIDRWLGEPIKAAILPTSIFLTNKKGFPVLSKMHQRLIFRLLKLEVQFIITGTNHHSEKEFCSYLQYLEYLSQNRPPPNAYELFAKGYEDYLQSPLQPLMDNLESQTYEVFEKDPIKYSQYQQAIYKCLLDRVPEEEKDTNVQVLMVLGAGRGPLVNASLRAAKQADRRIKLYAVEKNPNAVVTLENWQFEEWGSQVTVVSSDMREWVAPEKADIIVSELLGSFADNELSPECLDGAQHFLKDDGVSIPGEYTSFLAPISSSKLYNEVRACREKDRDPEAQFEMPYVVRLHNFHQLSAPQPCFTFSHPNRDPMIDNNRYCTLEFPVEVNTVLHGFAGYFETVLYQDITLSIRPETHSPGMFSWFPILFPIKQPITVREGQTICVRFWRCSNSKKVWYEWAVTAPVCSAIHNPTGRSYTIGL
inactive: Tubastatin A -0.009 | [1] 0.008 | defactinib -0.019 | [2] 0.013 | encorafenib -0.015 | [3] -0.099 | alisertib 0 | [4] 0.011 | gefitinib -0.023 | lapatinib -0.029 | pictilisib -0.012 | crizotinib 0 | [5] -0.02 | duvelisib 0.158 | gandotinib 0.011 | tozasertib 0.017 | doramapimod -0.004 | bafetinib -0.021 | [6] -0.008
active: alvocidib 0.318

PLXNB2 (UniProt O15031)
Chain of UniProt O15031 (O15031 whole entry, looked up): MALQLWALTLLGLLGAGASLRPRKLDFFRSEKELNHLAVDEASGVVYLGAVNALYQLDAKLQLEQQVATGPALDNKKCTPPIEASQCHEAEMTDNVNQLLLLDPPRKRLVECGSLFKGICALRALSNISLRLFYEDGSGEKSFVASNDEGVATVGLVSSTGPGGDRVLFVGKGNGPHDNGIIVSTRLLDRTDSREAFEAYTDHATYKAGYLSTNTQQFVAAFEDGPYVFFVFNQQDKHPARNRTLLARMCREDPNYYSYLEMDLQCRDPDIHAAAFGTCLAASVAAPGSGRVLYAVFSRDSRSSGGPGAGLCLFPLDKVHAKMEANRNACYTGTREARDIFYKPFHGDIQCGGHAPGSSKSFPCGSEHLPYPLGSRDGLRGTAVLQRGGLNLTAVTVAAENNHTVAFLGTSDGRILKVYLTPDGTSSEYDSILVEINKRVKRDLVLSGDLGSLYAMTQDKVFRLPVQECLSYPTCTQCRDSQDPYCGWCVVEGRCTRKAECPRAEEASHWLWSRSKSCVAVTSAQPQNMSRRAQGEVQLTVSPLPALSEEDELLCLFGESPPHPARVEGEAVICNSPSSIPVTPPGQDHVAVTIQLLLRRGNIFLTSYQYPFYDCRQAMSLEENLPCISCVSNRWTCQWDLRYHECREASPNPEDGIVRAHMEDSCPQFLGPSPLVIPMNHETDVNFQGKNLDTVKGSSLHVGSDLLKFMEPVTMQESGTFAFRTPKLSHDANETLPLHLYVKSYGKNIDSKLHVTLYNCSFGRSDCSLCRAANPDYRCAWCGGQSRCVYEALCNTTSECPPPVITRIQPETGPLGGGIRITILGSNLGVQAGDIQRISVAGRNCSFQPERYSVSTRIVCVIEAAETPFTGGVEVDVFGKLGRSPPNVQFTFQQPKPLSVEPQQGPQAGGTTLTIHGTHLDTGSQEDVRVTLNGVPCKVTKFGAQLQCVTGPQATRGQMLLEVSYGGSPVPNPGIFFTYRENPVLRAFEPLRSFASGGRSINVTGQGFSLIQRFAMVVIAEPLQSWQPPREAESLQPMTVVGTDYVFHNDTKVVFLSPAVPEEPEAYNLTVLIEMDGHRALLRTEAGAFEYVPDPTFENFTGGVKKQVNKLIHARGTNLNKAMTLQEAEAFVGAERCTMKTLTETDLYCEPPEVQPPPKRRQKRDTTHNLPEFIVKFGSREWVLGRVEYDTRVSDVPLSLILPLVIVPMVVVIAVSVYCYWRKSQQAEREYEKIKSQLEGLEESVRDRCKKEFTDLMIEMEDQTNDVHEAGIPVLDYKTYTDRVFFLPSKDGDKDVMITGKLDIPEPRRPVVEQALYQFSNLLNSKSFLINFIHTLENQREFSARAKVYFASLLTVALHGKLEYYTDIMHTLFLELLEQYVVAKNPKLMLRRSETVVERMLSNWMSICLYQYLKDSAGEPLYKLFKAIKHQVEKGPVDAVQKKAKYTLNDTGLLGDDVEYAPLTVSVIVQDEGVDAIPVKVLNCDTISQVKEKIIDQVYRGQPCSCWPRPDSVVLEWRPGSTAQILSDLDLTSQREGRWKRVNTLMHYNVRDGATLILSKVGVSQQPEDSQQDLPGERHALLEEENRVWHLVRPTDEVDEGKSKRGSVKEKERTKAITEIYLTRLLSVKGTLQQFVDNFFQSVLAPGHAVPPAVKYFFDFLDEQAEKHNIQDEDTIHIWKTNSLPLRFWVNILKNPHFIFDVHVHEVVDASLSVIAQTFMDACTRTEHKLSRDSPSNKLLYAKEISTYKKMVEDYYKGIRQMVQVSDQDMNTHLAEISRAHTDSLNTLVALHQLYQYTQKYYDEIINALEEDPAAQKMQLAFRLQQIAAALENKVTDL
inactive: alvocidib 0 | Tubastatin A 0.015 | [1] 0.009 | defactinib 0.002 | [2] 0.027 | encorafenib 0.004 | [3] -0.107 | alisertib 0.017 | [4] 0.054 | gefitinib 0.016 | lapatinib -0.033 | pictilisib -0.068 | crizotinib -0.014 | [5] -0.019 | duvelisib 0.031 | gandotinib -0.046 | tozasertib 0.027 | doramapimod -0.044 | bafetinib -0.004 | [6] 0.031

POLD3 (UniProt Q15054)
inactive: alvocidib 0.041 | Tubastatin A -0.032 | [1] 0.099 | defactinib -0.033 | [2] -0.03 | encorafenib 0.021 | [3] 0.048 | alisertib -0.025 | [4] 0.007 | gefitinib -0.018 | lapatinib 0.03 | pictilisib -0.046 | crizotinib -0.056 | [5] 0.022 | duvelisib -0.033 | gandotinib -0.079 | tozasertib 0.021 | doramapimod 0.001 | bafetinib -0.031 | [6] -0.038

PIK3CD (UniProt O00329)
inactive: alvocidib -0.105 | Tubastatin A 0.012 | [1] 0.021 | defactinib 0.052 | [2] -0.047 | alisertib -0.027 | [4] 0.027 | lapatinib -0.043 | pictilisib 0.142 | crizotinib -0.037 | [5] 0.035 | gandotinib 0.389 | doramapimod 0.03 | bafetinib -0.136 | [6] -0.016
active: duvelisib 0.477

POLA1 (UniProt P09884)
Chain of UniProt P09884 (P09884 whole entry, looked up): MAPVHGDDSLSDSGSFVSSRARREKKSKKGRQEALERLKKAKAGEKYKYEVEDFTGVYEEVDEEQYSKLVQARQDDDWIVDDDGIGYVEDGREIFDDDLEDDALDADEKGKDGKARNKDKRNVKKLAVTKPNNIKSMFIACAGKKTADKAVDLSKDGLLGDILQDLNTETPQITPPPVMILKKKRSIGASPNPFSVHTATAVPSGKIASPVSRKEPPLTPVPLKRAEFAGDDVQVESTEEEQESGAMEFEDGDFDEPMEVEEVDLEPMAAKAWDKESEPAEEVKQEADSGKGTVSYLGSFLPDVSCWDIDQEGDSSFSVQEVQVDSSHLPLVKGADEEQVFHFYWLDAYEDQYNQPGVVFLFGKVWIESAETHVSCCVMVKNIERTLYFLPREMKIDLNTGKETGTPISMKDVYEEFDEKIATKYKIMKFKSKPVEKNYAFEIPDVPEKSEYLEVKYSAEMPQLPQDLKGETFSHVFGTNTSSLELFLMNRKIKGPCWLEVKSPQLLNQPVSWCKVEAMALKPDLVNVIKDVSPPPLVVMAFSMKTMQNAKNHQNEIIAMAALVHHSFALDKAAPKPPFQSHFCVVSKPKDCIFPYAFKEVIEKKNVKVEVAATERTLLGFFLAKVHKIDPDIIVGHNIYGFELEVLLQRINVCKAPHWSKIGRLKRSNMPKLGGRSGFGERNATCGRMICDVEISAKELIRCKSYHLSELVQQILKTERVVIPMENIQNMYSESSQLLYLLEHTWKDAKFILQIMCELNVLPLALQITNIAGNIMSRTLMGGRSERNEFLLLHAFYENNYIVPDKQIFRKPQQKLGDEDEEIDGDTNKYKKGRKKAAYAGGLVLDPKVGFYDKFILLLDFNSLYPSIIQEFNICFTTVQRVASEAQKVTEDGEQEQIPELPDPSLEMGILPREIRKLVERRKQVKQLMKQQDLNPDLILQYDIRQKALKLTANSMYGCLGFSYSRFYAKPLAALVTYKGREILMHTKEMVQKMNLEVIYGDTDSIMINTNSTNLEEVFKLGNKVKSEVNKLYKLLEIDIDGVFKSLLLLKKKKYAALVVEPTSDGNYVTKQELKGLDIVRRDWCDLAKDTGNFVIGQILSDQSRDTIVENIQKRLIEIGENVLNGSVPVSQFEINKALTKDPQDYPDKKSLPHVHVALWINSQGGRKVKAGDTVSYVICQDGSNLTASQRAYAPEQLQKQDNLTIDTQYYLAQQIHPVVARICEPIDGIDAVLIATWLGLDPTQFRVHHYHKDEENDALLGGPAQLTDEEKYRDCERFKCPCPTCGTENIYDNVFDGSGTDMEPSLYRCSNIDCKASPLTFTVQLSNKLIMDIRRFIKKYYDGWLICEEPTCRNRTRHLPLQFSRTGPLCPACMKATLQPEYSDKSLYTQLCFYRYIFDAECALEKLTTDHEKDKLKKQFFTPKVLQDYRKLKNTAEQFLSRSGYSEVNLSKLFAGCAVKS
inactive: alvocidib -0.01 | Tubastatin A -0.031 | [1] 0.037 | defactinib 0.016 | [2] -0.004 | encorafenib 0.022 | [3] 0.061 | alisertib -0.013 | [4] 0.014 | gefitinib 0.008 | lapatinib -0.022 | pictilisib -0.044 | crizotinib -0.03 | [5] -0.011 | duvelisib 0.009 | gandotinib -0.016 | tozasertib 0.003 | doramapimod 0.01 | bafetinib -0.057 | [6] 0.004

PRKAR2B (UniProt P31323)
active: gandotinib -0.31
inactive: alvocidib 0 | Tubastatin A -0.021 | [1] -0.05 | defactinib -0.117 | [2] -0.023 | encorafenib 0.04 | [3] 0.1 | alisertib -0.014 | [4] -0.032 | gefitinib -0.046 | lapatinib 0.013 | pictilisib -0.059 | crizotinib -0.007 | [5] -0.011 | duvelisib 0 | tozasertib 0.038 | doramapimod 0.017 | bafetinib -0.02 | [6] 0.001

PPM1H (UniProt Q9ULR3)
inactive: alvocidib -0.046 | Tubastatin A 0.071 | [1] 0.006 | defactinib -0.03 | [2] 0.078 | encorafenib -0.008 | [3] -0.028 | [4] 0.05 | lapatinib 0.013 | pictilisib 0.016 | crizotinib 0.021 | [5] -0.043 | duvelisib 0 | gandotinib 0.157 | tozasertib 0.021 | doramapimod 0.093 | bafetinib -0.079 | [6] 0.038

PPT2 isoform 3 (UniProt Q9UMR5)
inactive: alvocidib -0.051 | Tubastatin A 0.014 | [1] -0.005 | defactinib -0.067 | [2] 0 | encorafenib -0.014 | [3] 0.059 | alisertib 0.013 | [4] 0.015 | gefitinib 0.031 | lapatinib -0.053 | pictilisib -0.032 | crizotinib 0.035 | [5] 0.058 | duvelisib 0.06 | gandotinib 0.016 | tozasertib 0.004 | doramapimod 0 | bafetinib 0.005 | [6] -0.05

POC5 (UniProt Q8NA72)
inactive: alvocidib -0.048 | Tubastatin A -0.046 | [1] 0.054 | defactinib 0.154 | [2] 0.06 | encorafenib 0 | [3] -0.048 | alisertib -0.018 | [4] -0.009 | gefitinib 0.042 | lapatinib -0.133 | pictilisib -0.12 | crizotinib 0.02 | [5] 0.022 | duvelisib -0.041 | gandotinib 0.107 | tozasertib -0.086 | doramapimod -0.023 | bafetinib 0.051 | [6] 0.031

PRPF38A (UniProt Q8NAV1)
inactive: alvocidib -0.178 | Tubastatin A -0.068 | [1] -0.147 | defactinib 0.013 | [2] -0.004 | encorafenib 0.115 | [3] -0.009 | alisertib -0.044 | [4] 0.013 | gefitinib -0.017 | lapatinib -0.001 | pictilisib 0.039 | crizotinib -0.248 | duvelisib 0.03 | gandotinib 0.024 | tozasertib -0.034 | doramapimod 0.012 | bafetinib -0.055 | [6] 0.121
active: [5] -0.399

PRKCSH (UniProt K7ELL7)
inactive: alvocidib 0.048 | Tubastatin A 0.073 | [1] -0.026 | defactinib 0.006 | [2] -0.013 | encorafenib 0.048 | [3] -0.002 | alisertib 0.018 | [4] 0.083 | gefitinib -0.12 | lapatinib -0.009 | pictilisib 0.028 | crizotinib 0.061 | [5] 0.181 | duvelisib 0.1 | gandotinib -0.047 | tozasertib 0.062 | doramapimod -0.044 | bafetinib 0.031 | [6] -0.019

PRIM2 (UniProt P49643)
inactive: alvocidib -0.008 | Tubastatin A -0.138 | [1] 0.033 | defactinib -0.01 | [2] 0.009 | encorafenib -0.002 | [3] 0.035 | alisertib -0.017 | [4] -0.009 | gefitinib 0.01 | lapatinib 0.045 | pictilisib -0.025 | crizotinib -0.017 | [5] 0.007 | duvelisib -0.002 | gandotinib -0.056 | tozasertib -0.04 | doramapimod 0.028 | bafetinib -0.1 | [6] 0.004

PIM1 isoform 2 (UniProt P11309)
Chain of UniProt P11309 (P11309 whole entry, looked up): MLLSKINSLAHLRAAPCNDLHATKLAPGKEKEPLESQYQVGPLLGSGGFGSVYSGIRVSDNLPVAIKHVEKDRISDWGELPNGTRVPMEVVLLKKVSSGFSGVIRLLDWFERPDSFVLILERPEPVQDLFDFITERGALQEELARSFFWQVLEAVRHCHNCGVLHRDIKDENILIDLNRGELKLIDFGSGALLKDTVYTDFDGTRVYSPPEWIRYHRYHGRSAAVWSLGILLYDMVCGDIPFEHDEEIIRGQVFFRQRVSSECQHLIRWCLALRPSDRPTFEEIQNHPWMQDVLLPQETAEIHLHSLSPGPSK
inactive: alvocidib 0.217 | Tubastatin A -0.204 | [1] 0.052 | defactinib 0.035 | [2] -0.152 | encorafenib -0.007 | [3] 0.038 | alisertib -0.017 | gefitinib 0.003 | pictilisib 0.084 | crizotinib -0.107 | [5] 0.096 | duvelisib 0.081 | gandotinib -0.121 | tozasertib 0.046 | doramapimod -0.012 | bafetinib -0.043 | [6] -0.025

PES1 (UniProt O00541)
Chain of UniProt O00541 (O00541 whole entry, looked up): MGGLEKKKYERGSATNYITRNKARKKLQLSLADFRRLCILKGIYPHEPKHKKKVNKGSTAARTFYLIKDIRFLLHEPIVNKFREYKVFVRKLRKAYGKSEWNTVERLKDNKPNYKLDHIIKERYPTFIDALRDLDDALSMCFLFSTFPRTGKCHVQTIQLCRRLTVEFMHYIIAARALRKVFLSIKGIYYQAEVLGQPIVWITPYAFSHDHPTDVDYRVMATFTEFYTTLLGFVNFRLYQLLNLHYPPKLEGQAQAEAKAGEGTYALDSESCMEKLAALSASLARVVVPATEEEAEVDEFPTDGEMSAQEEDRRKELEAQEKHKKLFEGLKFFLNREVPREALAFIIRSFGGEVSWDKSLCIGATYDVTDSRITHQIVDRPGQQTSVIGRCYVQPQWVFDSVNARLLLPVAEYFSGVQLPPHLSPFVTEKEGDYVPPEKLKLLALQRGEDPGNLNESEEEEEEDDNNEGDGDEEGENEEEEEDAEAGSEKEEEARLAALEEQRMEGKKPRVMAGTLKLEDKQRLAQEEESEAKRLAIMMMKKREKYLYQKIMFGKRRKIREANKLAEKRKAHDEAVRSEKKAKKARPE
inactive: alvocidib -0.017 | Tubastatin A -0.044 | [1] 0.05 | defactinib 0.005 | [2] 0.017 | encorafenib 0.006 | alisertib 0.028 | [4] -0.003 | gefitinib 0.007 | lapatinib 0.006 | pictilisib 0.005 | crizotinib -0.001 | [5] -0.027 | duvelisib 0.01 | gandotinib -0.025 | tozasertib 0.004 | doramapimod -0.021 | bafetinib -0.014 | [6] 0.064
active: [3] 0.35

POLR2M (UniProt P0CAP2)
inactive: alvocidib -0.002 | Tubastatin A 0.031 | [1] 0.021 | defactinib 0.037 | [2] 0.035 | [3] -0.047 | alisertib -0.011 | [4] 0.019 | gefitinib 0.027 | lapatinib -0.034 | pictilisib -0.055 | crizotinib 0.016 | [5] -0.031 | duvelisib 0.015 | gandotinib 0.02 | tozasertib 0.185 | doramapimod 0.009 | bafetinib -0.011 | [6] 0.041
active: encorafenib 0.33
